# Assay results reported in PubChem BioAssay AID1822 (The Scripps Research Institute Molecular Screening Center, 2009).
# Hit rate of the full screen: of about 290,000 compounds, about 3,500 (1.2%) were called active.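 How the source made its calls: active means inhibition above the campaign mean inhibition over all tested compounds plus 3 SD (cut at about 28% in these data); inactive means the rest.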 The full list was thinned out, with actives kept by preference.
# Test system: M18 aspartyl aminopeptidase (Plasmodium falciparum 3D7)
# Experiment: inhibition of P. falciparum M18 aminopeptidase – biochemical, QFRET, recombinant enzyme, primary screen (AID 1822);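 further: 0% = plate median of test compound wells and 100% = 2 mM ZnCl2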
# Conditions: recombinant PfM18AAP, H-Glu-NHMec fluorogenic cleavage; at 7.35 µM; hits give high values
row,Structure (SMILES),inhibition
1,CNC(=O)/C(C#N)=C/c1c(F)cccc1Cl,-1.65% (inactive)
2,Cc1cccc(NC(=O)c2sc3nc(N4CCOCC4)c4c(c3c2N)CCCC4)c1,41% (active)
3,NC(=O)N/N=C\c1cccs1,1.75% (inactive)
4,O=C(N/C(=C\c1ccc([N+](=O)[O-])cc1)C(=O)N1CCOCC1)c1cccc(Br)c1,0.07% (inactive)
5,CN(C)c1ccnc2sc(C(=O)c3ccccc3)c(N)c12,1.38% (inactive)
6,COc1cc(COCC(O)CN2CCN(Cc3ccc4c(c3)OCO4)CC2)cc(OC)c1OC (configuration not stated),1.06% (inactive)
7,O=C(c1ccncc1)c1ccc([N+](=O)[O-])cc1,-0.4% (inactive)
8,CCCCN1C(=O)C(C)=C(C)C1OCCc1ccc(OC)c(OC)c1 (configuration not stated),-8.94% (inactive)
9,COc1ccc(C(=O)NNC(=S)NC(=O)c2ccccc2)cc1,8.59% (inactive)
10,O=c1[nH]c(=S)[nH]c2[nH]c(=S)[nH]c12,43.7% (active)
11,O=C(Nc1cccc(Cl)c1)C1CCCN(c2cnccn2)C1 (configuration not stated),-0.72% (inactive)
12,CCC(c1nnnn1C(C)(C)C)N(Cc1cc2cccc(C)c2n2nnnc12)C1CCCC1 (configuration not stated),-1.66% (inactive)
13,CCOc1ccc2nc(NC(=O)c3cc([N+](=O)[O-])ccc3N3CCOCC3)sc2c1,-2.3% (inactive)
14,CCOC(=O)c1c(-c2ccccc2)oc2ccc(OCC(N)=O)cc12,4.97% (inactive)
15,COc1ccc(OCc2n[nH]c(=S)n2N)cc1,32.5% (active)
16,CN(C)/C=C1/C(=O)Nc2ccccc21,7.19% (inactive)

row,Structure (SMILES),inhibition
1,COc1ccc(CCNC(=O)CN2C(=O)COc3ccc(S(=O)(=O)N4CCCC4)cc32)cc1OC,0.73% (inactive)
2,COc1ccc(S(=O)(=O)Nc2ccc(S(=O)(=O)N3CCCCC3)cc2)cc1OC,4.79% (inactive)
3,CC1CN(C(=O)CCC(=O)NCCCN2CCC(Cc3ccccc3)CC2)c2cc(Cl)ccc2O1 (configuration not stated),-5.3% (inactive)
4,COc1cccc2sc(NNC(=O)c3nc4ccccc4s3)nc12,30.1% (active)
5,Cc1cc([N+](=O)[O-])c(-c2ccc(/C=N/n3cnnc3)o2)cc1Cl,40.4% (active)
6,O=c1c2ccccc2[nH]c(=S)n1CCN1CCC(=C(c2ccc(F)cc2)c2ccc(F)cc2)CC1,-3.53% (inactive)
7,Cc1cc(C)n(-c2ccc(NC(=O)C3CCCCN3C(=O)c3cccs3)cc2)n1 (configuration not stated),10.7% (inactive)
8,NS(=O)(=O)c1ccc(NC(=S)N2CCCC2)cc1,0.47% (inactive)
9,COc1cc(/C=N/Nc2ccc(C)cc2)cc(Br)c1O,18.2% (inactive)
10,Cc1cc(=O)[nH]c(SCC(N)=O)c1C#N,6.8% (inactive)
11,COc1ccc(-c2onc3ccc(C(C)=O)cc23)cc1,13.4% (inactive)
12,CN(C)S(=O)(=O)c1ccc(N2CCCC2)c(C(=O)Nc2cccc(F)c2)c1,-1.31% (inactive)
13,Cc1ccc(C)n1NC(=O)c1ccc([N+](=O)[O-])cc1,3.79% (inactive)
14,CCC(CC)c1nnc(NC(=O)C2CCN(C(=O)c3ccco3)CC2)s1,31.2% (active)
15,CNC(=O)c1c(NC(NC(=O)c2ccco2)C(=O)c2ccc(Cl)cc2)sc2c1CCCC2 (configuration not stated),35% (active)
16,O=C(OCc1ccc([N+](=O)[O-])cc1)C1CC(=O)N(Cc2ccccc2Cl)C1 (configuration not stated),-11.3% (inactive)
